{"source": "PubChem BioAssay (NCATS)", "key": {"[1]": {"target": "Glutaminase kidney isoform, mitochondrial (Homo sapiens) (UniProt O94925)", "sequence (O94925 whole entry, looked up, canonical isoform)": "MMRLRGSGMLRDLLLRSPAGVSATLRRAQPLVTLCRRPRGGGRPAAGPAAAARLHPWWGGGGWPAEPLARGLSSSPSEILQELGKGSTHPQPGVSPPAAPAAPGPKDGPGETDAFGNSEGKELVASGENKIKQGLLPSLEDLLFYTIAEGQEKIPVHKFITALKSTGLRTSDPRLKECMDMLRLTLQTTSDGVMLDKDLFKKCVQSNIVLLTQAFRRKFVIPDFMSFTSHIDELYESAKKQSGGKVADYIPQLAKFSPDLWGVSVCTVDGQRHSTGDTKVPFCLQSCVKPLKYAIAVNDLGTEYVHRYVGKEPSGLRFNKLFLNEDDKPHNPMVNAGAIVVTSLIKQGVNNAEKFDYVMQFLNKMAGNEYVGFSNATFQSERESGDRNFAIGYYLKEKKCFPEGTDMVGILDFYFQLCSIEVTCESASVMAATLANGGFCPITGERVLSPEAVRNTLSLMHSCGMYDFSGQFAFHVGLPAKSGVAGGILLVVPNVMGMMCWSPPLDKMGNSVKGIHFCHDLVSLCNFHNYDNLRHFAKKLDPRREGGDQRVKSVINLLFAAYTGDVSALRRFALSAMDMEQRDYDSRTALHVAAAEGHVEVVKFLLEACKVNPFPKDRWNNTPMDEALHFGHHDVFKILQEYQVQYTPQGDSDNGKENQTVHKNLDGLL", "experiment": "qHTS for Inhibitors of Glutaminase (GLS): LOPAC Validation (AID 624146); also: nearly all actives have a fitted effect of over 60% in size; also: potency is read from the fitted curve at half-maximal effect", "conditions": "glutaminase enzyme activity inhibition; series mostly up to 46.1 µM", "in_short": "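hKGA in 45 mM KH2PO4 pH 8.2, 0.02% Tween-20 with pin-transferred compounds; 1 mM L-glutamine (stock) plus glutamate oxidase/HRP/Amplex Red coupling added. Fluorescence read initially and after 30 min at RT.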"}, "[2]": {"experiment": "qHTS of Trypanosoma Brucei Inhibitors: LOPAC Validation (AID 624147)", "conditions": "purified enzyme assay, luminescence, 45 min; series mostly up to 57.5 µM", "in_short": "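Luminescence from Kinase-Glo Plus, added after a 45-minute room-temperature reaction, served as the end-point read-out. The enzyme and substrate were preincubated with compound before ADP (130 uM final) initiated turnover. Concentration-effect curves came from normalized qHTS data.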"}, "[3]": {"target": "Glucagon-like peptide 1 receptor (Homo sapiens) (UniProt P43220)", "sequence (P43220 whole entry, looked up)": "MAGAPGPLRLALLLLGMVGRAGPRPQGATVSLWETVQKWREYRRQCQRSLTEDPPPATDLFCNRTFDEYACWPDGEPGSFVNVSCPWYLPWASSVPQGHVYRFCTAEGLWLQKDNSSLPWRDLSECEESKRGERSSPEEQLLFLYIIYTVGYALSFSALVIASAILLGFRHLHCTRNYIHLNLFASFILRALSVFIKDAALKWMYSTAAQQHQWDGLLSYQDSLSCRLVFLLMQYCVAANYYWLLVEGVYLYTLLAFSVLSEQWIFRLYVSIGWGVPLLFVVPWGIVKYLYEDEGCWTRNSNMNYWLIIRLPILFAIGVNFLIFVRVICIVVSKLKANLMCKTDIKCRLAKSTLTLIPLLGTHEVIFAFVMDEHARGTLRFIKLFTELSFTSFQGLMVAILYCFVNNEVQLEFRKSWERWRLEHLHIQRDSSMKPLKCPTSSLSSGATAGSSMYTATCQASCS", "experiment": "qHTS of GLP-1 Receptor Agonists: LOPAC Validation (AID 624148);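 also: higher luminescence signal means agonism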", "conditions": "GLP-1R agonist cell assay; series mostly up to 46.1 µM", "in_short": "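HEK293 cells stably co-expressing GLP-1R and a cAMP-responsive luciferase reporter, plated 12 hours before compound, then incubated 4-6 hr at 37 deg C. Luminescence read 12 min after detection reagent.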"}, "[4]": {"experiment": "qHTS of Nrf2 Activators: LOPAC Validation (AID 624149)", "conditions": "Nrf2/ARE reporter cell assay; series mostly up to 46.1 µM", "in_short": "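ARE reporter activation measured in AREc32 firefly luciferase cells after 24 hr compound exposure; Steady-Glo luminescence.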"}, "[5]": {"experiment": "HTS Assay for Allosteric Antagonists of the Human D2 Dopamine Receptor: Hit Validation in HTRF (AID 624455); also: potency is read from the fitted curve at half-maximal effect", "conditions": "Cells stably expressing D1 dopamine receptor, inhibition mode; series mostly up to 46.1 µM", "in_short": "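Signal from an HTRF read-out in D1-expressing stable cells gave hit activity as inhibition of the D1 response.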"}, "[6]": {"experiment": "S16 Schwann cell PMP22 intronic element beta-lactamase assay (AID 624044; calls by dose curve; also: nearly all actives have a fitted effect of over 15% in size)", "conditions": "S16 rat Schwann cells, PMP22 element beta-lactamase FRET, 24 h; series mostly up to 38.3 µM", "in_short": "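Rat S16 Schwann cells with beta-Lac driven by a PMP22 intronic element, compound-treated 24 h at 37 °C. LiveBLAzer FRET B/G read: 460 nm normalized to potassium clavulanate vs DMSO; 535 nm FRET as viability; concentration-effect curves classified.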"}, "[7]": {"experiment": "Cytotoxicity counterscreen for NFkB agonists and antagonists (AID 624476)", "conditions": "NFkB reporter cell line viability counterscreen; series mostly up to 46.1 µM"}, "[8]": {"experiment": "qHTS Assay for Identification of Small Molecule Agonists for NFkB Signaling Pathway. (AID 624478);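 also: compounds tested together with TNF alpha at its EC50 of 10 pM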", "conditions": "NFkB pathway reporter cell assay, agonist mode, cells co-stimulated with 10 pM TNF alpha; series mostly up to 46.1 µM", "in_short": "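Cells carrying an NFkB response element-driven beta-lactamase gene are co-treated with compound and 10 pM TNF alpha for 5 h, and reporter activity is then read as 460 and 530 nm fluorescence.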"}, "[9]": {"experiment": "qHTS Assay for Identification of Small Molecule Antagonists for NFkB Signaling Pathway. (AID 624479; calls by dose curve)", "conditions": "NFkB pathway reporter cell assay, antagonist mode; series mostly up to 38.3 µM"}, "[10]": {"experiment": "Cell Proliferation Assay against the TMD8 Cell Line (AID 651645)", "conditions": "TMD8 DLBCL cell line proliferation/viability; at 46.1 µM (top of the series)", "in_short": "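TMD8 ABC DLBCL cells, 500 per well in phenol red-free RPMI with 5% FBS, were treated with compound by pin transfer and incubated 48 hours at 37C, 5% CO2. Viability was read by CellTiter-Glo luminescence, normalised to DMSO (100%) and 9.2 uM bortezomib (0%).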"}}, "note": "Results filed as inconclusive are left out. Entries that show only a call come without a potency. Activity calls are given as the source filed them. Unless noted, calls follow the shape of the dose curve; as a rule, active = well fitted curve in the direction sought with a large enough effect; inconclusive = small, poorly fitted or top-dose-only effect, or another doubt; inactive = no such curve, though single readings can be large; an effect the other way counts as inactive or inconclusive."}
{"smiles": "C=C(C)[C@H]1CN[C@H](C(=O)O)[C@H]1CC(=O)O", "values": [{"measurement": "Potency", "setting": "[1]", "value": "inactive"}, {"measurement": "outcome", "setting": "[2]", "value": "inactive"}, {"measurement": "outcome", "setting": "[3]", "value": "inactive"}, {"measurement": "outcome", "setting": "[4]", "value": "inactive"}, {"measurement": "Potency", "setting": "[5]", "value": "inactive"}]}
{"smiles": "CN1CCC(O)(c2ccc(F)cc2)C(C(=O)c2ccc(F)cc2)C1", "note": "(configuration not stated)", "values": [{"measurement": "outcome", "setting": "[6]", "value": "inactive"}]}
{"smiles": "CC(NC(C)(C)C)C(=O)c1cccc(Cl)c1", "note": "(configuration not stated)", "values": [{"measurement": "Potency", "setting": "[1]", "value": "inactive"}, {"measurement": "outcome", "setting": "[2]", "value": "inactive"}, {"measurement": "outcome", "setting": "[3]", "value": "inactive"}, {"measurement": "outcome", "setting": "[4]", "value": "inactive"}, {"measurement": "Potency", "setting": "[5]", "value": "inactive"}]}
{"smiles": "COc1ccc2c(c1OC)C(=O)O[C@H]2[C@@H]1c2cc3c(cc2CCN1C)OCO3", "values": [{"measurement": "outcome", "setting": "[6]", "value": "inactive"}, {"measurement": "Potency", "setting": "[1]", "value": "inactive"}, {"measurement": "outcome", "setting": "[2]", "value": "inactive"}, {"measurement": "outcome", "setting": "[3]", "value": "inactive"}, {"measurement": "outcome", "setting": "[4]", "value": "inactive"}, {"measurement": "Potency", "setting": "[5]", "value": "inactive"}]}
{"smiles": "COP(=S)(OC)Oc1ccc(S(=O)(=O)N(C)C)cc1", "values": [{"measurement": "outcome", "setting": "[6]", "value": "inactive"}]}
{"smiles": "CCCCC/C=C\\C/C=C\\C/C=C\\C/C=C\\CCCC(=O)NCC(=O)O", "values": [{"measurement": "Potency", "setting": "[1]", "value": "inactive"}, {"measurement": "outcome", "setting": "[2]", "value": "inactive"}, {"measurement": "outcome", "setting": "[3]", "value": "inactive"}, {"measurement": "outcome", "setting": "[4]", "value": "inactive"}, {"measurement": "Potency", "setting": "[5]", "value": "inactive"}]}
{"smiles": "O=c1[nH]oc2c1CCNC2", "values": [{"measurement": "Potency", "setting": "[1]", "value": "inactive"}, {"measurement": "outcome", "setting": "[2]", "value": "inactive"}, {"measurement": "outcome", "setting": "[3]", "value": "inactive"}, {"measurement": "outcome", "setting": "[4]", "value": "inactive"}, {"measurement": "Potency", "setting": "[5]", "value": "inactive"}]}
{"smiles": "CC(C)c1cccc(C(C)C)c1O", "values": [{"measurement": "outcome", "setting": "[6]", "value": "inactive"}, {"measurement": "Potency", "setting": "[1]", "value": "4.47 µM (active)"}, {"measurement": "outcome", "setting": "[2]", "value": "inactive"}, {"measurement": "outcome", "setting": "[3]", "value": "inactive"}, {"measurement": "outcome", "setting": "[4]", "value": "inactive"}, {"measurement": "Potency", "setting": "[5]", "value": "inactive"}]}
{"smiles": "CN1C(=O)CCS(=O)(=O)C1c1ccc(Cl)cc1", "note": "(configuration not stated)", "values": [{"measurement": "Potency", "setting": "[1]", "value": "inactive"}, {"measurement": "outcome", "setting": "[2]", "value": "inactive"}, {"measurement": "outcome", "setting": "[3]", "value": "inactive"}, {"measurement": "outcome", "setting": "[4]", "value": "inactive"}, {"measurement": "Potency", "setting": "[5]", "value": "inactive"}]}
{"smiles": "COc1cccc([C@@]2(O)CCCC[C@@H]2CN(C)C)c1", "values": [{"measurement": "outcome", "setting": "[6]", "value": "inactive"}]}
{"smiles": "O=P1(N(CCCl)CCCl)NCCCO1", "note": "(configuration not stated)", "values": [{"measurement": "Potency", "setting": "[1]", "value": "inactive"}, {"measurement": "outcome", "setting": "[2]", "value": "inactive"}, {"measurement": "outcome", "setting": "[3]", "value": "inactive"}, {"measurement": "outcome", "setting": "[4]", "value": "inactive"}, {"measurement": "Potency", "setting": "[5]", "value": "inactive"}, {"measurement": "outcome", "setting": "[7]", "value": "inactive"}, {"measurement": "outcome", "setting": "[8]", "value": "inactive"}, {"measurement": "outcome", "setting": "[9]", "value": "inactive"}, {"measurement": "viability (% of control)", "setting": "[10]", "value": 114, "unit": "%"}]}
{"smiles": "COc1ccc2c(c1)C13CCCC[C@@H]1C(C2)N(C)CC3", "note": "(some centres not stated)", "values": [{"measurement": "outcome", "setting": "[6]", "value": "inactive"}]}
{"smiles": "CC(C)N(CCC(C(N)=O)(c1ccccc1)c1ccccn1)C(C)C", "note": "(configuration not stated)", "values": [{"measurement": "Potency", "setting": "[1]", "value": "inactive"}, {"measurement": "outcome", "setting": "[2]", "value": "inactive"}, {"measurement": "outcome", "setting": "[3]", "value": "inactive"}, {"measurement": "outcome", "setting": "[4]", "value": "inactive"}, {"measurement": "Potency", "setting": "[5]", "value": "inactive"}]}
{"smiles": "O=C(CCCN1CCC2(CC1)C(=O)NCN2c1ccccc1)c1ccc(F)cc1", "values": [{"measurement": "outcome", "setting": "[6]", "value": "inactive"}, {"measurement": "Potency", "setting": "[1]", "value": "inactive"}, {"measurement": "outcome", "setting": "[3]", "value": "inactive"}, {"measurement": "outcome", "setting": "[4]", "value": "inactive"}, {"measurement": "Potency", "setting": "[5]", "value": "inactive"}]}
{"smiles": "CCC1(c2ccc(N)cc2)CCC(=O)NC1=O", "note": "(configuration not stated)", "values": [{"measurement": "Potency", "setting": "[1]", "value": "inactive"}, {"measurement": "outcome", "setting": "[2]", "value": "inactive"}, {"measurement": "outcome", "setting": "[3]", "value": "inactive"}, {"measurement": "outcome", "setting": "[4]", "value": "inactive"}, {"measurement": "Potency", "setting": "[5]", "value": "inactive"}]}
{"smiles": "CC(C)(C)NCC(O)c1ccccc1Cl", "note": "(configuration not stated)", "values": [{"measurement": "Potency", "setting": "[1]", "value": "inactive"}, {"measurement": "outcome", "setting": "[2]", "value": "inactive"}, {"measurement": "outcome", "setting": "[4]", "value": "inactive"}, {"measurement": "Potency", "setting": "[5]", "value": "inactive"}]}
{"smiles": "COC(=O)C(c1ccccc1)C1CCCCN1", "note": "(configuration not stated)", "values": [{"measurement": "outcome", "setting": "[6]", "value": "inactive"}]}
{"smiles": "NCCc1ccc(O)cc1", "values": [{"measurement": "outcome", "setting": "[6]", "value": "inactive"}, {"measurement": "Potency", "setting": "[1]", "value": "inactive"}, {"measurement": "outcome", "setting": "[2]", "value": "inactive"}, {"measurement": "outcome", "setting": "[3]", "value": "inactive"}, {"measurement": "outcome", "setting": "[4]", "value": "inactive"}]}
{"smiles": "CCCC(C)(COC(N)=O)COC(N)=O", "values": [{"measurement": "outcome", "setting": "[6]", "value": "inactive"}]}
{"smiles": "O=C(O)CCCc1ccc(N(CCCl)CCCl)cc1", "values": [{"measurement": "Potency", "setting": "[1]", "value": "inactive"}, {"measurement": "outcome", "setting": "[2]", "value": "inactive"}, {"measurement": "outcome", "setting": "[3]", "value": "inactive"}, {"measurement": "outcome", "setting": "[4]", "value": "inactive"}, {"measurement": "Potency", "setting": "[5]", "value": "inactive"}]}
{"smiles": "CC(C)C[C@H]1C(=O)N2CCC[C@H]2[C@]2(O)O[C@](NC(=O)[C@@H]3C=C4c5cccc6[nH]c(Br)c(c56)C[C@H]4N(C)C3)(C(C)C)C(=O)N12", "values": [{"measurement": "Potency", "setting": "[5]", "value": "3.26 µM (active)"}]}
{"smiles": "Cc1ncsc1CCCl", "values": [{"measurement": "Potency", "setting": "[1]", "value": "inactive"}, {"measurement": "outcome", "setting": "[2]", "value": "inactive"}, {"measurement": "outcome", "setting": "[3]", "value": "inactive"}, {"measurement": "outcome", "setting": "[4]", "value": "inactive"}, {"measurement": "Potency", "setting": "[5]", "value": "inactive"}]}
